Rango-impB inh: prevents formation of the Rango-importin beta complex | Q14974 | Rango CFP/YFP FRET sensor + importin beta, 45 min | Potency, µM (series often up to 92.2 µM), for the others: at the top dose inhibition of complex formation | 340,000 compounds, 0.031% hits; calls by dose curve;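 further: potency means the concentration at half of the fitted maximal effect; 0% = DMSO wells and 100% = buffer wells lacking importin beta; nearly all actives have a fitted effect of over 15% in size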
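FRET biosensor (snurportin 1 IBB flanked by EYFP and cerulean), 50 nM, with compound 5 min, then 0.125 microM importin beta in PBS, 1 mM DTT, 0.02% Tween-20, 0.1% BSA. CFP/YFP ratio read after 45 min at room temperature; pre-read flags interference.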
PI5P4K alpha inh: inhibitors of human PI5P4K alpha | max response, % | P48426 | PI5P4Kalpha enzyme, ADP-Glo luminescence, 60 min; hits give low values | 330,000 compounds, 1.2% hits; active means max response of -50% or lower; inconclusive means between -30% and -50%; inactive means -30% or higher; further: value at the top dose of about 77 µM; on the % scale 0 is the no-effect control and ±100 the full control effect
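Compounds were pin-transferred onto PI5P4Kalpha and substrate in HEPES pH 7.4 buffer with EGTA, CHAPS and 5% DMSO. ATP (5 microM final) started the reaction, which ran 60 minutes at room temperature before ADP-Glo detection.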
VDR inh: blocks the human vitamin D receptor. P11473. VDR-SRC2-3 peptide fluorescence polarization, 2 h. Potency, µM, for the others: max response, negative = inhibition, most hits filed as inhibitors. 400,000 compounds, 0.93% hits. AID 504847; further: potency means the concentration at half of the fitted maximal effect; on the % scale 0 is the no-effect control and ±100 the full control effect
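The screen uses fluorescence polarization to detect compounds that interfere with recruitment of the SRC2-3 coactivator peptide to VDR; plates are read after 2 h at room temperature.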
PLK1 PBD inh: blocks phosphopeptide binding to human PLK1 polo-box domain. Plk1 PBD binding of FITC phosphopeptide, fluorescence polarization. Potency, µM, for the others: max response, negative = inhibition, actives largely listed as inhibitors. 360,000 compounds, 2.8% hits. AID 720504; further: potency means the concentration at half of the fitted maximal effect; series mostly up to about 57 µM; on the % scale 0 is the no-effect control and ±100 the full control effect; nearly all actives have a fitted effect of over 65% in size
Rango dissoc inh: inhibitors of RanGTP-induced Rango-importin beta complex dissociation. O95149+P62826. Biochemical FRET Rango-importin beta, RanGTP-induced dissociation. Potency, µM (top dose mostly 46.1 µM), for the others: top-dose activity change, negative = inhibition. 340,000 compounds, 0.071% hits. AID 540253; calls by dose curve; further: potency means the concentration at half of the fitted maximal effect; % of control where 0% means no effect; nearly all actives have a fitted effect of over 45% in size
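Compounds sat 5 min at room temperature with 0.1 uM Rango biosensor plus 0.25 uM importin beta, then FRET pre-read. RanGTP-RCC1 (0.6 uM Ran, 2mM GTP, 0.2 uM RCC1) added for 45 min, and the CFP/YFP post-read measured blocked complex dissociation.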
GCN5L2 inh: GCN5L2 (KAT2A) acetyltransferase inhibition. GCN5L2 HAT assay, ThioGlo1 CoA-SH fluorescence. 390,000 compounds, 0.21% hits. Q92830. Potency, µM (top dose mostly 58.9 µM), for the others: at the highest dose activity change, negative = inhibition, actives largely listed as inhibitors; further: potency means the concentration at half of the fitted maximal effect; on the % scale 0 is the no-effect control and ±100 the full control effect
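Compounds, pin-transferred from DMSO stocks, meet 20nM GCN5L2 for 15 min before the reaction begins with H3(1-25) peptide (75uM) and acetyl-CoA (70uM). Thiol-reactive ThioGlo1 reports CoA release over 20 min at room temperature.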
* hit, by the source's call; ? = inconclusive; / = no result shown. Rows were chosen to be rich in hits. Some 3.6% of all compounds tested hit in one or more screens of this group. Unless noted, the call rests on the fitted dose curve; in most records, active means well fitted curve in the direction sought with a large enough effect; inconclusive means small, poorly fitted or top-dose-only effect, or another doubt; inactive means no such curve, though single readings can be large; an effect the other way counts as inactive or inconclusive.

SMILES	Rango-impB inh	PI5P4K alpha inh	VDR inh	PLK1 PBD inh	Rango dissoc inh	GCN5L2 inh
Cc1cccc(NC2=C/C(=N/S(=O)(=O)c3cccs3)c3ccccc3C2=O)c1	-0.7%	-23.1	-17.6%	-2.7%	-4.0%	-6.1%
CCSc1nc2c(c(=O)[nH]c(=O)n2C)n1CC(O)COc1ccccc1C (stereo not drawn)	-3.1%	/	-27.1%	26.7µM*	-0.9%	-1.0%
COC(=O)C1=C(C)N(CCCC(=O)O)C(=O)NC1c1ccc2c(c1)OCO2 (stereo not drawn)	4.2%	-62.0*	-6.7%	5.7%	-13.3%	/
CC(=O)c1cccc(NC(=O)CCc2nc3cccnc3n2Cc2cccs2)c1	/	/	?	/	/	1.7%
CC(=O)CSc1ncnc2sc3c(c12)CCC3	-2.0%	-10.0	-8.0%	-7.5%	1.4%	-8.6%
COc1ccc(C(=O)Nc2cccc(-c3cn4ccsc4n3)c2)c(OC)c1	/	/	-7.3%	/	/	-11.2%
COc1cc(C(=O)NC(=S)Nc2ccccc2[N+](=O)[O-])cc(OC)c1OC	?	-4.9	-20.5%	21.2µM*	4.2%	-3.8%
COc1cc(/C=C2/SC(=O)N(Cc3ccccc3)C2=O)ccc1OCc1ccncc1	-0.5%	9.7	-0.6%	-6.9%	-20.0%	-16.5%
COc1ccccc1OCCC(=O)NCc1ccc2c(c1)OCO2	-3.4%	?	1.0%	29.9µM*	-3.0%	0.1%
C=CC(=O)c1ccc(CCCCCC)cc1	/	/	39.8µM*	/	/	-19.3%
O=C(Cn1c(=O)n(Cc2nc(-c3ccccc3)no2)c(=O)c2ccccc21)Nc1cccc(C(F)(F)F)c1	/	/	14.6%	/	/	-13.9%
CCN(C(=O)CSc1nc(-c2ccccc2)no1)c1cccc(C)c1	/	/	-9.8%	/	/	-3.5%
C#CCOCCOCCOCCNc1nc(N2CCN(C(=O)CCCCCCCCCCNC(=O)Cn3cc(CCCCCN)nn3)CC2)nc(N2CCN(C(=O)CCCCCCCCCCNC(=O)Cn3cc(C[C@@H](C)O)nn3)CC2)n1	1.5%	-64.9*	36.1%	33.5%	-7.1%	1.8%
COc1ccc2c(c1)c1c(c(=O)n(Cc3ccccc3)c(=O)n1CC(=O)NCc1ccccc1Cl)n2C	/	/	14.7%	/	/	-3.2%
Cc1cc(Nc2nn(C)c(N)c2C#N)ccc1F	0.7%	-65.6*	3.9%	-5.6%	-10.0%	-0.2%
CCOC(=O)C1=C(C)N(CCCC(=O)O)C(=O)NC1c1ccc(Cl)cc1 (stereo not drawn)	?	-93.1*	-26.3%	-7.3%	0.8%	1.3%
Cc1ccccc1N1C(S)=C(C#N)C(=O)NC1c1ccco1 (stereo not drawn)	-5.3%	-53.1*	79.4µM*	?	0.7%	-1.4%
C#CCOCCOCCOCCNc1nc(N2CCN(C(=O)CCCCCCCCCCNC(=O)[C@H](CCCCN)n3cc(CCO)nn3)CC2)nc(N2CCN(C(=O)CCCCCCCCCCNC(=O)[C@H](CCCCN)n3cc(CCCC(=O)O)nn3)CC2)n1	-0.4%	?	-9.6%	-9.6%	-3.8%	-10.5%
O=c1c2ccccc2nnn1CSc1nnc(-c2cccs2)n1Cc1ccccc1	-2.5%	-17.1	-18.0%	29.9µM*	-3.2%	-4.5%
Cc1oc(=O)c(NC(=O)c2ccccc2)cc1C(=O)c1ccccc1	-4.3%	/	17.8µM*	-24.9%	-0.5%	-12.4%
O=P(O)(O)O[C@@H]1[C@H](O)[C@H](O)[C@@H](OP(=O)(O)O)[C@H](OP(=O)(O)O)[C@H]1O	/	/	0.6%	/	/	-3.3%
O=C(O)Cc1ccc(C(=O)CSc2ccccc2)s1	?	-58.7*	?	11.9µM*	-15.7%	-24.3%
C#CCN(C[C@@H]1[C@@H](OC(=O)NC2CC2)[C@@H](OC(=O)NC2CC2)CN(C(=O)OC(C)C)N1C(=O)OC(C)C)S(=O)(=O)c1ccc(C)cc1	/	0.1	/	21.2µM*	/	/
C=CCSc1nnc(N2C(=O)C(O)=C(C(=O)c3ccco3)C2c2ccccc2F)s1 (stereo not drawn)	?	?	-23.4%	13.4µM*	?	-2.6%
O=C(OCCN1CCOCC1)c1ccccc1	0.3%	-1.3	-18.7%	23.8µM*	-26.4%	-2.0%
CCN(C(=O)COC(=O)Cc1coc2cc(C)ccc12)c1c(N)n(Cc2ccccc2)c(=O)[nH]c1=O	-2.5%	3.1	2.5%	-19.0%	-3.0%	-3.2%
COC(=O)Cn1c(=O)cnc2ccccc21	?	/	5.2%	-2.6%	5.8%	-6.6%
COC(=O)c1ccc2[nH]c3c(c2c1)CC(C)CC3 (stereo not drawn)	-7.0%	7.0	?	-4.3%	1.6%	-26.6%
COc1ccc(CCNc2ncnc3c2nnn3C)cc1	/	/	8.5%	/	/	-0.5%
Cc1cc(C)c(S(=O)(=O)/N=C2\C=C(Nc3ccc(C(=O)O)cc3)C(=O)c3ccccc32)c(C)c1	?	-79.4*	?	?	-0.3%	-20.4%

Bioassay records deposited in PubChem BioAssay by National Center for Advancing Translational Sciences (NCATS).
